# In the supplement of paper PMC10477191:
# ± gives the standard deviation of the averaged measurements.
# Test system: Drosophila virilis antennal basiconic sensillum AB2
# Assay: odor-evoked OSN spike response (post minus pre-stimulus); higher = stronger neuronal excitation
# Conditions: odor dilution: 10^-4
# Summary of the method: (§1)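 Recordings came from antennal basiconic sensilla of restrained adult flies, taking up to 3 sensilla per fly, with a tungsten electrode placed at the sensillum base. Each odorant was diluted to 10^−4 in mineral oil or DMSO, and 10 µl was loaded onto filter paper. A 500 ms air pulse carried it into a charcoal-filtered, humidified air stream flowing at 1.5 l min^−1. The value reported is the change in spike frequency from a 1-second window before the stimulus to a 1-second window after it, counted in Auto Spike software and averaged across replicate sensilla.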
row,Structure (SMILES),odor-evoked OSN spike response [spikes/s]
1,CCCC(=O)OCC [ethyl butanoate],71.9 ± 26
2,CCCC(=O)OCc1ccccc1 [benzyl butyrate],58.8 ± 31
3,C/C=C/C(=O)OCC [Ethyl crotonate],47.5 ± 26
4,CC(C)OC(=O)c1ccccc1 [isopropyl benzoate],45.6 ± 23
5,CCOC(C)=O [Ethyl acetate],65 ± 20

# Test system: Drosophila virilis antennal basiconic sensillum AB3
# Assay: as above
# Conditions: odor dilution: 10^-4
# Summary of the method: as §1
row,Structure (SMILES),odor-evoked OSN spike response [spikes/s]
1,CCCCCOC(C)=O [pentyl acetate],121 ± 16
2,CCCCCC(=O)OCC [ethyl hexanoate],153 ± 23
3,"CC(O)C(C)O (stereo unspecified) [2,3-Butanediol]",67.8 ± 30
4,CCOC(=O)C(C)O (stereo unspecified) [Ethyl lactate],156 ± 44
5,CC(=O)C(C)O (stereo unspecified) [acetoin],226 ± 54
6,CCOC(=O)CC(C)O (stereo unspecified) [Ethyl-3-hydroxybutyrate],167 ± 54

# Test system: Drosophila virilis antennal basiconic sensillum AB6
# Assay: as above
# Conditions: odor dilution: 10^-4
# Summary of the method: as §1
row,Structure (SMILES),odor-evoked OSN spike response [spikes/s]
1,C=CC(O)CCCCC (stereo unspecified) [1-octen-3-ol],114 ± 44
2,CCOC(=O)C(C)O (stereo unspecified) [Ethyl lactate],50 ± 22
3,COc1ccccc1O [guaiacol],73.3 ± 47
4,CCOC(=O)CC(C)O (stereo unspecified) [Ethyl-3-hydroxybutyrate],63.2 ± 25

# Test system: Drosophila virilis antennal basiconic sensillum AB7
# Assay: as above
# Conditions: odor dilution: 10^-4
# Summary of the method: as §1
row,Structure (SMILES),odor-evoked OSN spike response [spikes/s]
1,CCCCC(C)=O [2-hexanone],50.8 ± 8.6
2,C=CC(O)CCCCC (stereo unspecified) [1-octen-3-ol],106 ± 11
3,CCCC(=O)OCC [ethyl butanoate],68.8 ± 9.7
4,CC(=O)CCC=C(C)C [6-methyl-5-hepten-2-one],150 ± 34
5,CCCCCOC(C)=O [pentyl acetate],75.4 ± 13
6,CC(C)CCO [Isopentyl alcohol],51.2 ± 14
7,CCCCCC(=O)OCC [ethyl hexanoate],49 ± 24
8,CCCCC(C)O (stereo unspecified) [2-hexanol],61.4 ± 9.6
9,"CC(O)C(C)O (stereo unspecified) [2,3-Butanediol]",66.2 ± 17
10,CCCCCCO [1-hexanol],61.4 ± 22
11,CCOC(=O)C(C)O (stereo unspecified) [Ethyl lactate],52.6 ± 7.5
12,CCCCCC(C)=O [2-heptanone],155 ± 25
13,CCCC(O)CC (stereo unspecified) [3-hexanol],57 ± 28
14,CCOC(=O)CC(C)O (stereo unspecified) [Ethyl-3-hydroxybutyrate],85.6 ± 14

# Test system: Drosophila virilis antennal basiconic sensillum AB8
# Assay: as above
# Conditions: odor dilution: 10^-4
# Summary of the method: as §1
row,Structure (SMILES),odor-evoked OSN spike response [spikes/s]
1,C=CC(O)CCCCC (stereo unspecified) [1-octen-3-ol],113 ± 14
2,CCCCCOC(C)=O [pentyl acetate],119 ± 24
3,CCC(=O)OCCC(C)C [Isopentyl propionate],56.8 ± 27
4,CCCCCC(=O)OCC [ethyl hexanoate],66.1 ± 8.9
5,CCCCCCO [1-hexanol],239 ± 25
6,CCOC(=O)C(C)O (stereo unspecified) [Ethyl lactate],44.8 ± 12
7,CCCCCCOC(C)=O [Hexyl acetate],35.3 ± 18
8,CCOC(=O)CC(C)O (stereo unspecified) [Ethyl-3-hydroxybutyrate],53 ± 9.4

# Test system: Drosophila virilis antennal basiconic sensillum AB9
# Assay: as above
# Conditions: odor dilution: 10^-4
# Summary of the method: as §1
row,Structure (SMILES),odor-evoked OSN spike response [spikes/s]
1,CCCOC(C)=O [propyl acetate],84.2 ± 24
2,CCOC(=O)c1ccccc1 [ethyl benzoate],85.5 ± 21
3,CCCC(=O)OCC [ethyl butanoate],75.9 ± 26
4,CCCCCOC(C)=O [pentyl acetate],80 ± 39
5,CCC(=O)OCCC(C)C [Isopentyl propionate],86.6 ± 27
6,CCCCCC(=O)OCC [ethyl hexanoate],67.4 ± 21
7,CCCCCCO [1-hexanol],28.8 ± 14
8,CCOC(=O)C(C)O (stereo unspecified) [Ethyl lactate],72.4 ± 20
9,CCCC(=O)CC [3-hexanone],65.5 ± 27
10,CC(=O)OCCC(C)C [Isopentyl acetate],81.4 ± 33
11,CCCCCCOC(C)=O [Hexyl acetate],53.3 ± 21
12,CC(=O)C(C)O (stereo unspecified) [acetoin],97.4 ± 24
13,COC(=O)c1ccccc1 [methyl benzoate],86.1 ± 27
14,CCOC(=O)CC(C)O (stereo unspecified) [Ethyl-3-hydroxybutyrate],58.3 ± 24
